# Experimental data: PubChem BioAssay
# Active and inactive are the calls of the source. Unless noted, no rule for the calls is given here.
# Experiments:
# [1] = compounds binding Alexa647 anti-His antibody – biochemical, small-molecule microarray, 635 nm fluorescence, artefact control for SMM control protein annotation, primary screen (AID 1128); conditions: higher = more signal;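 also: score merges feature fluorescence with signal-to-noise for each printed compound spot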
# [2] = test system: Human papillomavirus type 1a E7 protein (residues 1-88); assay: HPV1a E7 small-molecule binders, primary screen, biochemical, small-molecule microarray, residues 1-88, 635 nm (AID 1129); conditions: small-molecule microarray binding, fluorescence 635 nm; higher = more signal
# [3] = target: Focal adhesion kinase 1 (Homo sapiens) (UniProt Q05397); assay: PTK2 protein binding on printed compound slides – biochemical, small-molecule microarray, 635/667 nm fluorescence, BSA, DTT, primary screen (AID 1130); conditions: 635 nm fluorescence, higher = more signal;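 also: composite of spot emission at 667 nm and signal to noise over triplicate slides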
# Sequence of Focal adhesion kinase 1 (Homo sapiens) (Q05397 whole entry, looked up): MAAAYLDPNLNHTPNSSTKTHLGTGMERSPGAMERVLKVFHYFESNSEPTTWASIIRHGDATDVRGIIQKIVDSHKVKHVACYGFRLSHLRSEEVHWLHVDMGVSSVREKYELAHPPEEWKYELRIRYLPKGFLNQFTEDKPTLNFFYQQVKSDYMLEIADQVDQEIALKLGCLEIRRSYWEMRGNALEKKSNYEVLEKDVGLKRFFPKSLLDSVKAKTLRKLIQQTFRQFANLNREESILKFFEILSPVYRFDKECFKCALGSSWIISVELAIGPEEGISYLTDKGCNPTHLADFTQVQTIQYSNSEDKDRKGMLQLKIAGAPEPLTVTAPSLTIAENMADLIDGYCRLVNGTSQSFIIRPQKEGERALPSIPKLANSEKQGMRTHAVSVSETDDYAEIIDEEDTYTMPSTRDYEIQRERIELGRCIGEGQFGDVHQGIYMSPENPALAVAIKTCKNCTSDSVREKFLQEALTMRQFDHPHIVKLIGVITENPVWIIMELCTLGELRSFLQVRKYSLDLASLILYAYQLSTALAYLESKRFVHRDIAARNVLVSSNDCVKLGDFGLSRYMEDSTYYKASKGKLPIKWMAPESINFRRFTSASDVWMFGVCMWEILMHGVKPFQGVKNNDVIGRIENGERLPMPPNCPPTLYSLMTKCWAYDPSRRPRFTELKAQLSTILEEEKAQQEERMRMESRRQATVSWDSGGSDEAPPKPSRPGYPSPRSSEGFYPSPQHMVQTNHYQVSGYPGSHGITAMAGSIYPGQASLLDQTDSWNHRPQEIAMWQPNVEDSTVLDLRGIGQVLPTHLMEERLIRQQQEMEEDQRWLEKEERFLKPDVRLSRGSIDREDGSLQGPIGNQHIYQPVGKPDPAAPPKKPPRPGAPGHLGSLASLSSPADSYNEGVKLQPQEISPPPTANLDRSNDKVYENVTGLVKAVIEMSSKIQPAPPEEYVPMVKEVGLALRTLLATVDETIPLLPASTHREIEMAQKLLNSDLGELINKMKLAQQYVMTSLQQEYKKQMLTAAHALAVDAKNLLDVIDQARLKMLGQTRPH
# [4] = test system: Fibrinogen (Alexa647-labelled); assay: Alexa647-fibrinogen binding to printed small molecules – biochemical, small-molecule microarray, 635/667 nm fluorescence, artefact control for SMM control-protein annotation, profiling panel (AID 1131); conditions: fibrinogen-A647 binding fluorescence, higher = more signal;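 also: z-score merges 667 nm fluorescence with per-spot signal-to-noise over triplicate slides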
# [5] = target: Follistatin (Homo sapiens) (UniProt P19883); assay: FST protein binding to printed compounds – biochemical, small-molecule microarray, 635/667 nm fluorescence, primary screen (AID 1132); conditions: 635 nm fluorescence, higher = more signal
# Sequence of Follistatin (Homo sapiens) (P19883 whole entry, looked up): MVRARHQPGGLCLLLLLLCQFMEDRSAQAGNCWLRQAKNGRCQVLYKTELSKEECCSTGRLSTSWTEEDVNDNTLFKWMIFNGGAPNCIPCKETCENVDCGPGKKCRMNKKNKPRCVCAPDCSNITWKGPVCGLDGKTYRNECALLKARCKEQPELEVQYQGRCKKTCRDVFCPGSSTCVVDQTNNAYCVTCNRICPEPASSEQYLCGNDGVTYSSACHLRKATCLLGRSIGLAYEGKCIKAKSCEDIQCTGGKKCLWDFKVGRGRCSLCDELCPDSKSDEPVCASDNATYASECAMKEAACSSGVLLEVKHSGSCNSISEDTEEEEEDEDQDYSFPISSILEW
# [6] = target: Fibroblast growth factor 2 (Homo sapiens) (UniProt P09038); assay: basic fibroblast growth factor binding to printed compounds – biochemical, small-molecule microarray, 635/667 nm fluorescence, primary screen (AID 1133); conditions: FGF2, fluorescence 635/667, higher = more signal
# Sequence of Fibroblast growth factor 2 (Homo sapiens) (P09038 whole entry, looked up): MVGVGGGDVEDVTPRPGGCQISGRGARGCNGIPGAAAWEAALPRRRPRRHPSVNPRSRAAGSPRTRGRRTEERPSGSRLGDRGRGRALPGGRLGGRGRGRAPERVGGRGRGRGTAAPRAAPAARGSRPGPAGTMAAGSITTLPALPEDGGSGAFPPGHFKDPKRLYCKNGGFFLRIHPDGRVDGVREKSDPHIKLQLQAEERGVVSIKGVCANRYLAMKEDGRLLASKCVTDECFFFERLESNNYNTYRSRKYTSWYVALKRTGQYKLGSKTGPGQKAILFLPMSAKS
# [7] = JC-1 mitochondrial potential readout, lung cancer cells – cell-based, A549, JC-1 fluorescence, basal, 24 h, 100 nL, profiling panel (AID 1138); conditions: higher = more signal;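 also: A549 lung adenocarcinoma cells under basal conditions with no added stimulus; test concentration not given here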
# [8] = test system: Lefty1; assay: Lefty1 protein binding to printed compounds – biochemical, small-molecule microarray, 635/667 nm fluorescence, primary screen (AID 1139); conditions: fluorescence 635/667, higher = more signal
# [9] = test system: wheat germ agglutinin (Triticum aestivum), Alexa647-labelled; assay: Alexa647-WGA lectin binding to printed small molecules – biochemical, small-molecule microarray, 635/667 nm fluorescence, artefact control for SMM control-protein annotation, profiling panel (AID 1140); conditions: WGA-A647 binding, 635 nm fluorescence, higher = more signal;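 also: score merges 667 nm feature emission with signal to noise over triplicate slides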
# [10] = target: Luciferin 4-monooxygenase (Photinus pyralis) (UniProt P08659); assay: inhibition of purified Photinus pyralis luciferase – biochemical, luminescence, purified enzyme, 2006 set, primary screen (AID 1141); conditions: purified firefly luciferase, SteadyGlo luminescence, 30 min; higher = more signal, called active from +8 up or from −8 down;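 also: cell-free assay with purified firefly luciferase at 100 ng per well in PBS; test concentration not given here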
# Sequence of Luciferin 4-monooxygenase (Photinus pyralis) (P08659 whole entry, looked up): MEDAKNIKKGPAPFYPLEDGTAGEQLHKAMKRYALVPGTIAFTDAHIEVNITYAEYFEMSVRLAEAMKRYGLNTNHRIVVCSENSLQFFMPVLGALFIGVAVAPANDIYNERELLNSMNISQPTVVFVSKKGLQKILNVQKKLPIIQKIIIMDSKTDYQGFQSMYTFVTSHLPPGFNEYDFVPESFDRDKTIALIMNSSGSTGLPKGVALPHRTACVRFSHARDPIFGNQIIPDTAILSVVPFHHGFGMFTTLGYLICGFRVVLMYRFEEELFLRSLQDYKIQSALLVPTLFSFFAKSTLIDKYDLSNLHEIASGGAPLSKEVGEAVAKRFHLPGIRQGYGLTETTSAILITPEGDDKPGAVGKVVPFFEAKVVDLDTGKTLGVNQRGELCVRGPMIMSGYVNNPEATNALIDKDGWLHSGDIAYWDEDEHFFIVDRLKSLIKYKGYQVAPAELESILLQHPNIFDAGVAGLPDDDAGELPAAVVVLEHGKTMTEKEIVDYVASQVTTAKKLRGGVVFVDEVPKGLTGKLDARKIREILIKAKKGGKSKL
# [11] = test system: Wnt5a (protein binding on small-molecule microarray); assay: small molecules binding Wnt5a protein – biophysical, small-molecule microarray, 635/667 nm fluorescence, primary screen (AID 1142); conditions: 635 nm fluorescence, higher = more signal;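 also: fluorescence read at 667 nm with signal to noise per printed feature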
# [12] = ATP-based viability of Huh7 replicon cells – cell-based, CellTiter-Glo luminescence, basal, 48 h, cytotoxicity control for HCV replication inhibitor project, primary screen (AID 1143); conditions: higher = more signal, called active from +8 up or from −8 down;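 also: Huh7 hepatoma cells carrying a hepatitis C replication reporter with no stimulus; test concentration not given here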
# [13] = Pseudomonas biofilm growth suppression – PAO1 strain, BacTiter-Glo luminescence, LB-PBS, primary screen (AID 1144); conditions: P. aeruginosa PAO1 biofilm, 12 h, higher = more signal
# [14] = basal CRE-LacZ reporter activity in PC12 – cell-based, unstimulated, primary screen (AID 1145); conditions: no forskolin, luminescence, 4.5 h, higher = more signal, called active from +8 up or from −8 down
# [15] = forskolin-driven CRE-LacZ activity in PC12 – cell-based, CRE-LacZ reporter, forskolin-stimulated, primary screen (AID 1146); conditions: luminescence, 4.5 h, higher = more signal, called active from +8 up or from −8 down;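 also: PC12 cells with 6xCRE LacZ reporter stimulated by forskolin 10 µM; beta-galactosidase reporter signal reflecting CREB driven transcription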
# [16] = target: Streptavidin (Streptomyces avidinii) (UniProt P22629); assay: compounds binding control protein streptavidin – biophysical, small-molecule microarray, 635/667 nm fluorescence, artefact control for SMM compound annotation, primary screen (AID 1147); conditions: higher = more signal;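 also: signal reflects streptavidin binding to arrayed compounds as a control protein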
# Sequence of Streptavidin (Streptomyces avidinii) (P22629 whole entry, looked up): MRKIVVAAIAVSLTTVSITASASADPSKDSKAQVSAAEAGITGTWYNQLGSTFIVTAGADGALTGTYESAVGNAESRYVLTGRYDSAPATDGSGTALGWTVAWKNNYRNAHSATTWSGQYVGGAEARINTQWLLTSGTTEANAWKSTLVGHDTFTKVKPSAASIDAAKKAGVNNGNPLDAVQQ
# [17] = probe aInhba binding on compound microarray – biochemical, small-molecule microarray, 635/667 nm fluorescence, primary screen (AID 1148); conditions: higher = more signal;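 also: score merges 667nm spot fluorescence with signal-to-noise for antibody binding to printed compounds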
# [18] = target: Torsin-1A (Homo sapiens) (UniProt O14656); assay: TOR1A wild-type binding on microarray – cell lysate, small-molecule microarray, lysate, 635/667 nm, primary screen (AID 1149); conditions: COS7 hTOR1A-WT lysate, 635 nm fluorescence, higher = more signal
# Sequence of Torsin-1A (Homo sapiens) (O14656 whole entry, looked up): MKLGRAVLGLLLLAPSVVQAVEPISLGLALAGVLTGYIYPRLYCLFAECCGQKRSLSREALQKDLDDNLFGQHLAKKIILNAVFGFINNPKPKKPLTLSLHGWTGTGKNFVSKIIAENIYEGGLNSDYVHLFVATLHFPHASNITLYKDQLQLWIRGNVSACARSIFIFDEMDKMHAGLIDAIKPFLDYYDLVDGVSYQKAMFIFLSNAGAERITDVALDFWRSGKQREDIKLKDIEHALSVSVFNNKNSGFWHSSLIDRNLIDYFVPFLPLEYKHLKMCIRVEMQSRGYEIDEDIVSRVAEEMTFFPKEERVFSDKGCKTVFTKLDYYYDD
# [19] = target: Torsin-1A (Homo sapiens) (UniProt O14656); assay: torsin A mutant lysate binding on microarrays – cell lysate, small-molecule microarray, COS7 lysate, 635/667 nm fluorescence, primary screen (AID 1150); conditions: COS7 hTOR1A mutant lysate, 635 nm fluorescence, higher = more signal;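 also: score pools 667 nm emission and signal to noise measuring lysate protein binding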
# [20] = test system: Sonic hedgehog protein (Shh); assay: Sonic hedgehog microarray binding compounds – biochemical, small-molecule microarray, 635/667 nm fluorescence, primary screen (AID 1151); conditions: 635 nm fluorescence, higher = more signal;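 also: Shh protein binding to compounds spotted on small-molecule microarray slides; score combines spot fluorescence intensity with signal-to-noise across triplicate slides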
SMILES,composite z-score [1],composite z-score [2],composite z-score [3],composite z-score [4],composite z-score [5],composite z-score [6],z-score [7],composite z-score [8],composite z-score [9],z-score [10],composite z-score [11],z-score [12],z-score [13],z-score [14],z-score [15],composite z-score [16],composite z-score [17],composite z-score [18],composite z-score [19],composite z-score [20]
O=C1c2ccccc2[C@](Cc2ccccc2I)(C(=O)NC2CC2)[C@H](c2ccc(CO)cc2)N1Cc1ccccc1,-0.025,0.0081,-0.186,0.471,0.885,1.16,-0.194,-0.502,0.322,0.873 (inactive),0.384,-2.11 (inactive),-1.02 (inactive),-0.179 (inactive),0.0053 (inactive),-0.248,0.0633,0.189,0.7,0.192
CCOC1=C2C(CN(S(=O)(=O)c3ccc(C)cc3)C2c2ccc(C)cc2)C2C(=O)N(c3ccccc3)C(=O)C2C1 (stereo not given),0.727,1.15,0.553,0.783,0.475,0.301,-0.368,0.535,0.4,1.09 (inactive),-0.069,-0.288 (inactive),-0.382 (inactive),-0.275 (inactive),0.804 (inactive),0.963,0.0906,-0.196,0.115,0.364
COCCOC(=O)N1C(=O)[C@@]2(c3cc(C#CCNC(N)=O)ccc31)[C@H](C(=O)NC[C@H](O)c1ccccc1)[C@H]1C(=O)O[C@H](c3ccccc3)[C@H](c3ccccc3)N1[C@@H]2c1ccccc1OCCO,1.06,0.769,0.564,0.762,1.07,0.73,-1.08,0.946,0.592,-0.533 (inactive),0.8,-0.417 (inactive),-0.0351 (inactive),-0.199 (inactive),-0.972 (inactive),-0.198,0.801,0.403,0.593,1.08
CN1C(=O)C2C=CC(C(O)C3CCCCC3)N(Nc3ccc([N+](=O)[O-])cc3[N+](=O)[O-])C2C1=O (stereo not given),1.08,1.25,0.622,1.02,1.07,0.0734,1.37,0.182,0.497,0.799 (inactive),0.326,0.729 (inactive),1.17 (inactive),0.626 (inactive),1.37 (inactive),1.2,-0.024,1.27,1.04,-0.0056
CO[C@H]1O[C@H](CO)[C@@H](OC(=O)Nc2ccc(Br)cc2)[C@H](OC(=O)c2cc3ccccc3[nH]2)[C@H]1OC(=O)c1cc2ccccc2[nH]1,1.69,1.14,0.468,0.967,0.729,0.355,-1.07,0.311,0.723,-1.75 (inactive),0.363,-6.05 (inactive),-2.24 (inactive),2.38 (inactive),-1.15 (inactive),1.22,0.0342,0.154,0.46,0.819
C=C(C)C1C(=C)CN([C@H](CO)c2ccccc2)C1=O (stereo not given in full),0.0639,-0.534,-0.521,-0.0803,0.189,-0.158,-0.647,0.587,-0.187,1.01 (inactive),-0.231,-0.677 (inactive),-0.65 (inactive),-0.141 (inactive),0.176 (inactive),-1.12,-0.103,-1.46,-0.821,1.28
COCCCNC(=O)C1N=C(c2ccc(OCCCO)cc2)N(c2ccccc2)O1 (stereo not given),1.38,1.03,0.234,0.95,1.11,0.555,0.735,0.517,0.569,-10.5 (active),0.282,-2.78 (inactive),0.708 (inactive),-0.207 (inactive),0.72 (inactive),0.51,0.151,0.777,0.442,0.264
CN(C)C(=O)[C@@]1(Cc2ccccc2)N=C(c2ccc(OCCCO)cc2)O[C@H]1c1ccccc1N=[N+]=[N-],2.01,1.25,0.978,1.01,1.34,0.249,-0.631,0.623,0.382,-6.45 (inactive),0.762,-4.47 (inactive),-1.05 (inactive),0.115 (inactive),-2.09 (inactive),1.5,0.086,0.697,0.505,-0.346
C=CCOC(=O)[C@@H]1[C@H]2C(=O)O[C@H](c3ccccc3)[C@H](c3ccccc3)N2[C@H](c2ccc(OCCOC(=O)[C@@H]3C[C@@H]4C(=O)N[C@@H](Cc5ccccc5)C(=O)N4[C@@H]3c3ccc(O)cc3)cc2)[C@@]12C(=O)Nc1ccc(I)cc12,1.11,0.947,0.375,0.799,1.41,1.61,-1.53,1.41,0.844,0.304 (inactive),0.425,-1.28 (inactive),-0.606 (inactive),-0.537 (inactive),-0.526 (inactive),0.122,0.0154,0.521,0.38,2.22
COC(=O)[C@@]1(Cc2ccccc2)[C@H]2c3cc(C(=O)N(C)C)n(CCSCCO)c3C[C@H]2CN1C(=O)c1ccccc1,1.25,1.2,0.342,0.632,-0.347,-0.299,0.599,-0.84,0.879,1.14 (inactive),0.197,-0.432 (inactive),0.33 (inactive),0.397 (inactive),0.695 (inactive),0.357,-0.0589,-0.0487,0.796,-0.931
C=C/C=C/[C@H]1C(=C)CN([C@@H](Cc2ccccc2)C(=O)OC)[C@@H]1[C@H](O)Cc1ccccc1,-0.677,-0.748,-0.526,-0.108,0.174,-0.348,0.0936,-0.426,0.0321,-0.494 (inactive),-0.224,-0.123 (inactive),0.0605 (inactive),5.75 (inactive),0.794 (inactive),-0.663,-0.0736,-1.74,-1.4,0.122
